Screening results (PubChem)
ELG1 genotox – genotoxicity induction in ELG1-luciferase HEK293T cells; HEK293T ELG1-luciferase reporter, luminescence, 16 h; Potency, µM (doses to about 46 µM), inactives show at the highest dose activity change, positive = activation, hits mostly activators; 330,000 tested, 1.3% active; further: % of control where 0% means no effect; nearly all actives have a fitted effect of over 60% in size
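Cells (2,000/well) expressing the ELG1-luciferase fusion are dosed by pin tool and kept 16 hr at 37 °C, 5% CO2. Signal comes from ONE-Glo luciferase reagent after 30 min at room temperature.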
FLuc counter – inhibits or activates purified firefly luciferase, miR-21 counter-screen. 360,000 tested, 6.9% active. Potency, µM (series often up to 57.5 µM), inactives show at the highest dose activity change, negative = inhibition, usual class: inhibitors. AID 588342. P08659. purified FLuc, Km substrates, luminescence inhibition;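 further: plate controls were vehicle for no effect and reference inhibitor for full effect; nearly all actives have a fitted effect of over 55% in size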
Target sequence (P08659 whole entry, looked up): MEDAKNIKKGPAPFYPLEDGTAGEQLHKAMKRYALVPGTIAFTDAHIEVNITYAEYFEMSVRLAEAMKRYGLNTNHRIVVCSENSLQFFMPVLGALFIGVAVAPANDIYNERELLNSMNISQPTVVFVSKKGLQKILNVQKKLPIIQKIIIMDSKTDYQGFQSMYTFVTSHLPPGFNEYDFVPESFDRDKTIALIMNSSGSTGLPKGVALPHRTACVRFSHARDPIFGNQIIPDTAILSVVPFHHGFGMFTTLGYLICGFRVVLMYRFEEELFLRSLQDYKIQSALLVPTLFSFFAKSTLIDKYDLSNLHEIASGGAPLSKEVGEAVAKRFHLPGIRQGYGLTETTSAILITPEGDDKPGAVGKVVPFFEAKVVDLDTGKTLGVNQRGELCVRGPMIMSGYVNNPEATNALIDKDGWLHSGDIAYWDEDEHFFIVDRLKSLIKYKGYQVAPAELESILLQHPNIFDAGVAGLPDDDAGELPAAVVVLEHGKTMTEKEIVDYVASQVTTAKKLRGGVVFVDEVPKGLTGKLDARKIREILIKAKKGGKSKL
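Purified P. pyralis luciferase, 10 nM final, with Km-level 10 uM D-luciferin and 10 uM ATP in 50 mM Tris acetate pH 7.5, 10 mM Mg acetate, 0.01% Tween-20, 0.05% BSA; 6-point qHTS titration about 60 µM downward; luminescence read.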
Rab9 promoter act – activates the Rab9 promoter. Huh7 Rab9 promoter-luciferase reporter, luminescence, 24 h. Potency, µM (doses to about 9.22 µM), without a hit: at the top dose activation, negative = inhibition, actives largely listed as activators. 320,000 tested, 2.8% active; further: % of control where 0% means no effect; nearly all actives have a fitted effect of over 60% in size
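Measured in stably transfected Huh7 cells bearing a Rab9 promoter–luciferase construct: 24 h compound treatment at 37 °C, followed by luminescence detection.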
SMN2 splice enh – SMN2 splice variant enhancement. AID 1458. 210,000 tested, 2.8% active. HEK293 SMN2-luciferase splicing reporter, luminescence, 30-36 h. Potency, µM (titrated, usually from 46.1 µM), for inactives: at the highest dose activity change, positive = activation, hits mostly activators; further: % of control where 0% means no effect; nearly all actives have a fitted effect of over 55% in size
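HEK293 cells carry an SMN2 […]–luciferase reporter in which exon 7 inclusion puts luciferase in frame. Cells were plated 10-12 h before compound addition, then incubated 30-36 h at 37C. ONE-Glo luminescence was read; sodium butyrate at 4.5 mM final served as control.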
NPC1 prom act – activates the NPC1 promoter; Huh7 NPC1 promoter luciferase reporter, 24 h; Potency, µM (top dose mostly 9.22 µM), inactives show top-dose activation, most hits filed as activators; 320,000 tested, 2.4% active; AID 485313; further: % of control where 0% means no effect; nearly all actives have a fitted effect of over 60% in size
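In 1536-well qHTS, Huh7 cells harboring an NPC1 promoter–luciferase construct received compound for 24 h; activation was quantified by luminescence following luciferase reagent addition.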
* = called active by the depositor; ? = inconclusive; · = not tested or not shown; [ ] = dose if it differs, or a comment. Sampled rows, rich in hits. Any-hit rate of the full collection: about 7.5%. The call rests on the fitted dose curve; in most records, active means well fitted curve in the direction sought with a large enough effect; inconclusive means small, poorly fitted or top-dose-only effect, or another doubt; inactive means no such curve, though single readings can be large; an effect the other way counts as inactive or inconclusive. Potency means the concentration at half of the fitted maximal effect.

SMILES	ELG1 genotox	FLuc counter	Rab9 promoter act	SMN2 splice enh	NPC1 prom act
CC(=O)Nc1ccc(C(=O)NCC(=O)OCc2c(F)cccc2Cl)cc1	3%	19µM*	-4%	?	-1%
Cc1c(NC(=O)CCC2CCCCC2)c(=O)n(-c2ccccc2)n1C	-4%	1%	-2%	-3%	-4%
CCOC(=O)c1csc(NC(=O)c2ccc(OC)c(OC)c2)n1	5%	-1%	0%	7%	-3%
Cc1ccc(OCc2cc(C(=O)NCC3COCCO3)no2)cc1C (configuration not stated)	18%	?	·	·	1%
CCOc1cc(-c2noc(-c3cccnc3)n2)ccc1OC	6%	-14%	3%	7%	0%
COCCN(C(=O)CSc1nnc(-c2cccs2)n1N)c1c(N)n(Cc2ccccc2)c(=O)[nH]c1=O	5%	2%	1%	·	1%
Nc1ccccc1C(=O)NNc1c2ccccc2nc2ccccc12	5%	19µM*	-7%	·	3%
O=C(Nc1ccc(F)cc1F)c1noc2c1CCc1ccccc1-2	·	?	·	11µM*	·
COc1ccc(CNCC(O)COc2ccc(C)cc2[N+](=O)[O-])cc1 (configuration not stated)	-2%	-1%	1%	·	-1%
COc1cc(/C=N/NC(=O)c2cccc(C(=O)N/N=C/c3ccc(O)c(OC)c3)n2)ccc1O	0%	0.85µM*	-5%[1.84 µM]	·	-7%
c1ccc(-c2csc(N3CCSCC3)n2)cc1	0%	24µM*	?	7%	13%
CCCC(=O)c1cn(CC(=O)OC)c2ccccc12	3%	4%	3%	-13%	-2%
Cc1cccc(C(=O)OCC(=O)Nc2ccc3c(c2)OCCO3)c1	10%	19µM*	12%	·	8%
CCCC(=O)Nc1ccc(C#Cc2ccccc2)cc1	?	4.8µM*	2.8µM*	?	1.6µM*
Fc1ccc(-c2cn3cc(Cc4ccccc4Cl)sc3n2)cc1	·	0.48µM*	·	2.2µM*	·
Cc1cnc(NC(=O)c2cc3ccccc3o2)s1	?	0.54µM*	?	2.2µM*	1.4µM*
O=C(Nc1nnc(-c2ccccc2)s1)c1ccccc1F	?	11µM*	1.1µM*	·	2.5µM*
CCCn1c(=O)[nH]c(=O)c2c1nc(-c1cccs1)n2CCOC	9%	-1%	1%	15%	-2%
N#Cc1c(-c2ccccc2)nc(SCc2ccc(Cl)cc2)[nH]c1=O	-4%	3%	-4%	·	-4%
Nc1nc(-c2nc3ccccc3[nH]2)cs1	2.1µM*	5.4µM*	1.1µM*	16µM*	1.3µM*
COc1cc(/C=C2\SC(=S)N(NC(=O)c3cccc(O)c3)C2=O)ccc1O	0%	11µM*	20%	·	3%
CCCCCc1nnc(NC(=O)C2CCCO2)s1 (configuration not stated)	13µM*	?	?	?	28%
COc1ccccc1N(CC(=O)NC1CCCCC1)S(=O)(=O)c1ccccc1	-5%	1%	2%	·	0%
COc1ccc(-c2ccc(SCC(=O)Nc3cccc(C(C)=O)c3)nn2)cc1OC	-15%	6µM*	30%	·	23%
CCCn1c(C)nc2c(N3CCCN(Cc4ccccc4)CC3)nc(C)nc21	·	·	·	-47%	·
SMILES	ELG1 genotox	FLuc counter	Rab9 promoter act	SMN2 splice enh	NPC1 prom act
COc1ccccc1NC(=O)CN1CCCN(S(=O)(=O)c2ccc(Br)cc2)CC1	·	-12%	·	-25%	·
CC(/C=N/NC(=O)CSc1ccccn1)=C\c1ccc(C(C)C)cc1	?	?	22%	?	?
CC1(C)Cc2nc3scc(NC(=O)c4ccccc4)c3cc2CO1	2%	11µM*	0%	·	-3%
Cc1cc(C(=O)COc2ccc(F)cc2Br)c(C)n1C	8%	21µM*	28%	13%	14%
COc1cccc(/C=C(\C(=O)O)c2ccccc2)c1	1%	?	0%	5%	-4%
CN(C)c1ccc(C(=O)n2nnc3ccccc32)cc1	?	0.13µM*	2%	2%	5%
Cc1nn2c(-c3ccccc3)nnc2c2ccccc12	?	19µM*	?	5.6µM*	?
COC(=O)C1=C(O)/C(=C\c2ccc(CNC(=O)C(=O)Nc3ccc(C)c(C)c3)o2)N=C1C	8%	?	-5%	-15%	-1%
COC(=O)CCNC(=O)Cc1c(C)n(C(=O)c2ccc(Cl)cc2)c2ccc(OC)cc12	-6%	-1%	1%	·	0%
COc1ccc(NC(=S)c2ccccc2)cc1	?	11µM*	?	14µM*	?
COc1ccccc1C(=O)NC(=O)CSc1nc(C)cs1	-2%	13µM*	9%	·	-3%
Fc1ccc(Cc2cn3cc(-c4ccc(F)cc4)nc3s2)cc1	·	0.3µM*	·	3.2µM*	·
Cn1c(NCc2c(O)ccc3ccccc23)nc2ccccc21	-1%	?	-9%	9%	-1%
Cc1cccc(C(=O)N/N=C/c2ccccn2)c1	?	19µM*	3.5µM*	2µM*	?
Cc1ccc2nc(-c3ccccc3N)[nH]c2c1	1.2µM*	0.76µM*	0.5µM*	7.1µM*	1.1µM*
C/C(CC(=O)NC1CCCC1)=N\NC(=O)c1ccc([N+](=O)[O-])c(Cl)c1	-2%	-1%	1%	3%	-2%
O=C(CSCc1ccc(F)cc1)N1CCN(c2ccc(Cl)cc2)CC1	·	-3%	·	·	·
Cc1ccc(-c2cc(C(=O)Nc3cccnc3)c3ccccc3n2)s1	-10%	9.5µM*	7%	·	13%
COc1ccc(C2C(C(=O)Nc3ccc(C)cc3C)=C(C)Nc3nc(SC)nn32)cc1OC (configuration not stated)	·	3%	·	4%	·
O=C(c1ccc(Cl)cc1)N1CCN(C(=O)c2ccco2)CC1	2%	-6%	-3%	-6%	-5%
O=C(Nc1ccc(-c2nc3cc(Cl)ccc3o2)cc1)c1cc(Br)ccc1Cl	·	?	·	-7%	·
CCN(CC)S(=O)(=O)c1ccc(C(=O)OCC(=O)Nc2ccc(-c3nc4ccc(C)cc4s3)cc2)cc1	1.6µM*	2.7µM*	0.45µM*	1µM*	0.4µM*
Cc1ccc(S(=O)(=O)Nc2cccc(-c3cn4cccc(C)c4n3)c2)c(C)c1	·	?	·	-17%	·
Oc1ccccc1N=Nc1nc(-c2ccccc2)c(-c2ccccc2)[nH]1	0%	?	-18%	-120%	-17%
Cc1ccc(-c2cc(C(=O)Nc3ccc(S(=O)(=O)Nc4nc(C)cc(C)n4)cc3)c3ccccc3n2)cc1	2%	17µM*	3%	14µM*	1%
CC(=O)N(Cc1ccccc1)Cc1cn(CCC#N)nc1-c1cccc([N+](=O)[O-])c1	-1%	1%	8%	-12%	-4%
O=C(Nc1ccc2c(c1)OCO2)c1cc(-c2ccc(Cl)cc2)on1	·	-1%	·	9%	·
Cc1cc(C(=O)Nc2cccc(C(=O)O)c2)oc1C	?	0.54µM*	?	1.6µM*	?
Cc1ccc(S(=O)(=O)NC(=O)NCc2ccccc2)cc1	-1%	-13%	2%	1%	-1%
